Hits are enriched below; roughly 19% of the tested compounds scored in any of these assays.
Shiga toxin inh = inhibitors of Shiga toxin in Vero cells; inhibition, % at 38.7 µM; Vero cells, Shiga toxin protein synthesis inhibition reporter; AID 2315; hit rate 9.2% among 290,000; in the data active = inhibition mostly above about 28%, no sharp cut-off; inactive = mostly below about 43%; note: 0% is about no effect
Pf growth 96h = inhibits malaria parasite growth, 96 h. P. falciparum luciferase reporter growth, 96 h. Potency, µM (top dose mostly 28.7 µM), without a hit: at the highest dose activity change, negative = inhibition, hits mostly inhibitors. hit rate 6.9% among 320,000. AID 504834; note: potency is the fitted concentration of half-maximal effect; % is set by controls: 0 for no effect and ±100 for the full control effect
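Parasite growth measured via integrated firefly luciferase reporter in P. falciparum. Infected erythrocytes at 2% hematocrit, 0.05% parasitemia final were treated 96 hours at 37 C under 5% CO2, and luminescence was read.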
AMA1-RON2 inh = disrupts binding of P. falciparum AMA1 to RON2; AlphaScreen AMA1-biotinylated RON2 peptide binding; Potency, µM (doses to about 58.2 µM), for inactives: top-dose activity change, negative = inhibition, actives largely listed as inhibitors; hit rate 0.2% among 360,000;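 note: potency is the fitted concentration of half-maximal effect; 0% = vehicle wells and -100% = peptide control; nearly all actives have a fitted effect of over 45% in size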
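AMA1 (3D7) with his tag at 25 nM final met compounds first, then biotinylated RON2 peptide at 25 nM; detection used donor plus acceptor beads, 10 µg/mL apiece, read by AlphaScreen after 30 min at room temperature.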
Pf growth 48h = inhibits P. falciparum growth in the first generation, 48 h; Potency, µM (top dose mostly 28.7 µM), without a hit: at the highest dose activity change, negative = inhibition, usual class: inhibitors; P. falciparum luciferase growth in erythrocytes, 48 h; hit rate 5.9% among 310,000; note: potency is the fitted concentration of half-maximal effect; % is set by controls: 0 for no effect and ±100 for the full control effect
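A one-generation exposure of luciferase-tagged malaria parasites in RPMI 1640/Albumax erythrocyte culture, 37 C and 5% CO2. Inhibition is inferred from decreased luminescence after adding detection reagent.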
Cycloheximide cs = counter-screen for Shiga toxin inhibitors: cycloheximide protein synthesis inhibition; cell reporter, cycloheximide protein synthesis inhibition counterscreen; max response, %; hit rate 12% among 300,000; in the data active = max response mostly above about 13%, no sharp cut-off; inactive = mostly below about 14%; note: read at 38.3 µM for the half of the compounds with a filed dose; 0% is about no effect
SARS PLP yeast = blocks SARS-CoV papain-like protease in a yeast assay; S. cerevisiae expressing SARS-CoV PLpro, growth rescue; Potency, µM (titrated, usually from 32.9 µM), for inactives: at the highest dose activity, positive = growth rescue, actives largely listed as activators; hit rate 0.19% among 330,000; calls by dose curve; note: potency is the fitted concentration of half-maximal effect; 0% is about no effect; nearly all actives have a fitted effect of over 55% in size
* hit, by the source's call; ? = inconclusive; nt = no result given; [ ] = dose if it differs, or a comment. Unless noted, calls come from the whole dose curve; as a rule, active = well fitted curve in the direction sought with a large enough effect; inconclusive = small, poorly fitted or top-dose-only effect, or another doubt; inactive = no such curve, though single readings can be large; an effect the other way counts as inactive or inconclusive.

SMILES	Shiga toxin inh	Pf growth 96h	AMA1-RON2 inh	Pf growth 48h	Cycloheximide cs	SARS PLP yeast
CCN=c1scc(-c2ccco2)n1/N=C/c1ccc(O)cc1	68.9*	?	34.2%	nt	38.5*	-12.2%
NC(=O)c1ccccc1N/C=C/C(=O)c1ccc(Cl)cc1	49.0*	160.7%	11.8%	nt	52.3*	3.8%
O=C(Cc1ccc(Cl)cc1)NCCCn1ccnc1	-6.0	?	-2.6%	?	6.0	-1.2%
CCOC(=O)N(C)C[C@@H]1OCc2cnnn2CCCC(=O)N([C@@H](C)CO)C[C@@H]1C	nt	nt	-16.2%	nt	nt	nt
CC(=O)N1CCC(C(=O)N2CCN(S(=O)(=O)c3ccc(F)cc3)CC2)CC1	-2.6	53.5%	-8.4%	19.1%	2.4	7.8%
Cc1cc2oc3c(c(=O)c2cc1C)C(c1cccc(Br)c1)N(Cc1ccco1)C3=O (centres undefined)	21.7	?	-1.3%	?	-4.7	-0.5%
COc1ccc(C(=O)C2CCCN(Cc3cccc(C)n3)C2)c(OC)c1 (centres undefined)	4.0	1.04µM*	12.9%	1.47µM*	-0.5	0.3%
O=C(O)C1Cc2ccccc2N2CCCC12 (centres undefined)	3.9	1.85µM*	-18.5%	?	0.8	0.9%
CCN(CC)c1ccc(NC(=O)CNCc2ccccc2Cl)c(C)c1	35.3	?	?	2.4%[0.00184 µM]	11.9	0.6%
CC1CCCN(c2ccc(C(=O)NCc3ccco3)cc2[N+](=O)[O-])C1 (centres undefined)	60.0*	?	-27.4%	4.15µM*	7.1	-42.4%
O=C(C[N+]12CCC(CC1)C(CO)C2)c1ccc(Br)cc1 (centres undefined)	26.8	-25.1%	-4.7%	-14.1%	7.3*	-0.7%
CN1/C(=C\C=Nc2ccccc2)C(C)(C)c2ccccc21	-15.5	?	-1.5%	?	-2.3	0.5%
Cc1nn(CCCC(=O)NCc2ccc(Cl)cc2)c(C)c1[N+](=O)[O-]	-12.4	-4.4%	-4.2%	-16.3%	1.5	2.1%
N=C1C(=O)OCC1c1ccccc1NC(=O)CN1CCOCC1 (centres undefined)	-3.7	16.0%	8.3%	14.0%	-2.6	6.5%
Clc1ccc(CSC(Cn2ccnc2)c2ccc(Cl)cc2Cl)cc1 (centres undefined)	-9.9	2.94µM*	2.2%	2.08µM*	-2.7	-59.8%
Cc1nc2c(-c3ccc(F)cc3)c(C)nn2c(C)c1CCC(=O)Nc1ccccc1F	-7.2	9.28µM*	3.0%	?	-4.3	1.3%
COC(=O)C[C@@H]1OC[C@H](C)N1S(=O)(=O)c1ccc(C)cc1	nt	nt	7.1%	nt	nt	nt
COc1cc2c(cc1OC)C1=C(C#N)COCN1CC2	-11.6	3.7µM*	0.0%	?	-2.7	2.4%
COCCN(CCOC)C(=O)c1sc2nc(-c3ccccc3)cn2c1C	5.1	31.6%	0.2%	1.0%	7.7	-1.5%
COc1ccccc1CNC(=O)c1cc(C2CC2)nc2c1cnn2C(C)C	nt	0.738µM*	-9.8%[11.6 µM]	0.928µM*	nt	-1.1%
O/N=C/c1cc(Cl)ccc1OCc1ccccc1Cl	-3.6	38.0%	0.0%	7.7%	-3.7	-9.7%
CN1CCN(CCCNC(=O)c2ccc(NC(=O)C3=CSCCO3)cc2)CC1	13.0	?	-3.5%	25.7%	2.0	-1.4%
COc1ccccc1C1=Nn2c(nnc2-c2cccc(OC)c2OC)SC1	16.0	nt	nt	nt	-1.7	nt
COc1ccccc1OCC(=O)NNc1c2ccccc2nc2ccccc12	13.6	1.6%	-17.0%	4.15µM*	4.7	-2.7%
O=C(O)C1CC=CCC1C(=O)N1CCN(c2nc(-c3ccccc3Cl)c3cc(Br)ccc3n2)CC1 (centres undefined)	-26.9	?	3.1%	11.7µM*	-3.3	-3.0%
SMILES	Shiga toxin inh	Pf growth 96h	AMA1-RON2 inh	Pf growth 48h	Cycloheximide cs	SARS PLP yeast
CNC(=O)c1ccc(=O)n(Cc2cccc(C(F)(F)F)c2)c1	-5.6	2.3%	-13.3%	2.94µM*	-4.8	2.1%
CCC(=O)c1ccc(OCCN2CCOCC2)cc1	21.2	3.6%	2.3%	24.1%	10.7	7.4%
COc1ccc(CCNC(=O)c2cc(C3CC3)nc3c2cnn3C(C)C)cc1OC	nt	2.33µM*	-2.7%	?	nt	-3.2%
COc1ccccc1C(c1c(O)nc(SC)[nH]c1=O)c1c(O)nc(SC)[nH]c1=O	nt	nt	-1.5%	nt	nt	nt
CCN1C(=O)N/C(=C/c2cc(C)n(Cc3ccccc3)c2C)C1=O	36.7*	?	-8.1%	?	26.6*	-10.3%
NC(=O)C1CCN(C(=O)Nc2csc3ccccc23)CC1	-5.7	8.0%	-6.9%	-0.9%	0.9	-1.8%
CCCCOc1ccc(C2(C)CC(=O)NC2=O)cc1 (centres undefined)	77.6	nt	-1.9%	25.0%	21.5*	5.7%
O=[N+]([O-])C1C(c2ccccc2)=NOC1c1ccccc1O (centres undefined)	24.6*	?	0.3%	17.0%	23.8*	-12.3%
CC(C)S(=O)(=O)c1csc(NC(=O)Nc2ccc(Cl)cc2)c1	0.4	10.4µM*	-0.2%	?	1.0	1.0%
CN(C)c1ccc(N=C/C=C2\N(C)c3ccccc3C2(C)C)cc1	167.2*	?	?	?	68.2*	-11.4%
CCN(CC)c1ccc(NC(=O)c2cnn(CC)c2)cc1	99.5*	?	-19.2%	?	43.9*	-0.4%
C(=C\c1ccccc1)/C=N/Nc1nc2ccccc2s1	95.2*	122.1%	47.7%	135.7%	34.0*	1.5%
CN1CCN(CCC(=O)Nc2ccccc2)CC1	-2.0	4.9%	8.8%	16.7%	-1.6	-0.7%
CN(CC(=O)Nc1ccc(F)c(Cl)c1)S(=O)(=O)c1ccc2c(c1)n(C)c(=O)c(=O)n2C	-9.0	?	4.1%	-20.0%	5.7	-2.2%
CCOC(=O)C1(CC2CC2)CCN(Cc2cc(Cl)c(O)c(OC)c2)CC1	3.5	0.37µM*	0.8%	?	2.7	-0.7%
O=C1C/C(=C\c2c(F)cccc2Cl)N2CCC1CC2	-22.0	24.2%	-5.3%	-6.6%	-1.5	0.7%
CN1CCN(c2ccc(Cl)cc2NS(=O)(=O)c2ccccc2Cl)CC1	-5.5	?	-1.6%	?	-1.4	6.6%
COc1ccccc1OCC(=O)NCCNC(=O)COc1ccccc1OC	-6.6	2.33µM*	1.6%	?	-4.8	-0.2%
COc1ccc([C@H]2N[C@]3(CCCN(Cc4ccccc4)C3=O)[C@H]3C(=O)N(C)C(=O)[C@@H]23)cc1	nt	nt	29.3%	nt	nt	nt
CCOC(=O)N1CCC(N2CCCC(C(=O)c3ccc4cc(OC)ccc4c3)C2)CC1 (centres undefined)	-4.1	?	-14.7%	8.28µM*	-2.5	1.9%
Nc1cc(OC(=O)c2ccc(F)cc2)nn1S(=O)(=O)c1ccccc1	-7.8	-1.5%	10.1%	2.0%	-5.2	-0.2%
COc1ccc(CCN2C(=O)C3C4CC(C5C(C(=O)O)=NOC45)C3C2=O)cc1OC (centres undefined)	20.0	nt	-14.4%	5.2%	7.1	25.9%
COc1ccc(C(=O)C2CCCN(Cc3cccn3-c3ccc(Cl)cn3)C2)c(OC)c1 (centres undefined)	17.3	14.8%	-18.8%	4.15µM*	-3.8	-2.7%

Compound activity (PubChem BioAssay)
